An excerpt weighted towards active compounds, which were near 2.9% of everything screened.
D3 ag = qHTS of D3 Dopamine Receptor Agonist: qHTS; max activation, %; 0.58% of 410,000 active; AID 652048, 2013; D(3) dopamine receptor (Homo sapiens), P35462; D3R DiscoveRx beta-arrestin cells, luminescence, 90 min; in the data active means max activation above about 30%
Target sequence (P35462 whole entry, looked up): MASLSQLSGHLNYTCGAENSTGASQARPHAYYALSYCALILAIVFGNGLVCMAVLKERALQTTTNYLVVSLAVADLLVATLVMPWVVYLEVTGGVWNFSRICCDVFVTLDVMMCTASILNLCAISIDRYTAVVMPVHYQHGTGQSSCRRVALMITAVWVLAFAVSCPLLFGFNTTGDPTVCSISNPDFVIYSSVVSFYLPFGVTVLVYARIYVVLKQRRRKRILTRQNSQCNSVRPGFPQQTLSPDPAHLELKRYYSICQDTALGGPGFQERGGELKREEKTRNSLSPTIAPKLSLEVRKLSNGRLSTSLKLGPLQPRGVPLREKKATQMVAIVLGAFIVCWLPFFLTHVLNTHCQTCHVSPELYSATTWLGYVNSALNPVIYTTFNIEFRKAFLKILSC
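Agonist-mode cell screen: cells plated at 1500/well and incubated overnight at 37 °C, then exposed to library compounds for 90 min at 37 °C. Detection reagent was added for 30–60 min at room temperature, and luminescence was read.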
TRPML1 ag = qHTS for Agonists of the Human Mucolipin Transient Receptor Potential 1 (TRPML1); Mucolipin-1 (Homo sapiens), Q9GZU1; TRPML1-expressing cells, Ca2+ dye fluorescence, FDSS; activation, % (test concentration not listed); 0.12% of 410,000 active; AID 624414, 2012; in the data active means activation above about 50%; inconclusive means mostly about 30% to 49%
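Tet-induced TRPML1-DL cells, 1,500 per well, cultured overnight, were loaded with a no-wash Ca2+ dye for 45–90 min. Calcium fluorescence was recorded on the FDSS for 110 s after compound addition, before the EC80 agonist (4 uM 54-4) was added.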
TRPML1 blocker = qHTS for Inhibitors of the Human Mucolipin Transient Receptor Potential 1 (TRPML1); Mucolipin-1 (Homo sapiens), Q9GZU1; TRPML1-inducible cells, Ca2+ dye fluorescence, FDSS; stronger effect = lower value; inhibition of EC80 agonist-evoked calcium signal; activity change, negative = inhibition, % (test concentration not listed); 0.02% of 390,000 active; AID 624415, 2012; in the data active means activity change below about -50%; inconclusive means between about -30% and that limit;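 further: stimulus is agonist 54-4 at its EC80 concentration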
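TRPML1-DL cells, Tet-induced overnight (~16 h, 37 °C) at 1,500 cells/well, were loaded with Ca8 no-wash dye plus quencher for 45-90 min at room temperature. Compounds were pinned during FDSS kinetic reading; agonist 54-4 at EC80 (4 uM final) then added.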
DRD3 antagonist = qHTS of D3 Dopamine Receptor Antagonist: qHTS | D3R cells, DiscoveRx beta-arrestin luminescence, antagonist mode; stronger effect = lower value | max response, negative = inhibition, % | 2.5% of 360,000 active; in the data active means max response below about -50%; inconclusive means no clear call, values can overlap the other calls
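Cells plated overnight at 1500 cells/well, then exposed to library compounds with dopamine controls for 90 minutes at 37 degrees C. DiscoveRx reagent added for 30–60 minutes at room temperature; luminescence read, quantitative HTS format.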
Large screens that a line does not name were inactive.

Cc1ccc(C2C3=C(CC(C)(C)CC3=O)Nc3onc(C)c32)cc1 (stereo not given)	DRD3 antagonist inconclusive
Cc1cccc2cc(C#N)c(N3CCN(C)CC3)nc12	DRD3 antagonist -72
O=C1CC(c2ccccc2)Cc2[nH]c(=O)c(-c3nc(-c4ccc(Cl)c(Cl)c4)cs3)cc21 (stereo not given)	none (no result: DRD3 antagonist)
CC(C)Nc1nc(NCCN2CCCC2)c2sc(-c3ccccc3)cc2n1	DRD3 antagonist -65 (no result: TRPML1 blocker)
COc1cc([N+](=O)[O-])ccc1NC(=O)NCC1CCN(Cc2ccc(Cl)cc2)CC1	DRD3 antagonist -73
COc1ccc(CN2CCC(Cc3ccccc3)CC2)cc1OC	DRD3 antagonist inconclusive
COc1ccc(CNC(=O)Cn2c(=O)cc(-c3ccccc3)c3c(C)nn(C)c32)cc1	none (no result: DRD3 antagonist)
O=C1CCC2CN3CCc4c([nH]c5ccccc45)C3CC2C1 (stereo not given)	DRD3 antagonist -90
CCCCSc1nnc2n(-c3cccc(C)c3)c(=O)c3c4c(sc3n12)CCCC4	none (no result: DRD3 antagonist)
CCN1CCN(C(=O)c2ccc3c(c2)N(Cc2ccccc2)C(=O)c2ccccc2S3(=O)=O)CC1	DRD3 antagonist -72
Cc1ccc(S(=O)(=O)N2CCN(c3nc(-c4cnccn4)nc4ccccc34)CC2)cc1	none (no result: D3 ag, TRPML1 blocker, DRD3 antagonist)
Cc1ccccc1N(C)C(=O)c1noc2c1COc1ccccc1-2	none (no result: DRD3 antagonist)
Cn1c(=O)c2cc(NC(=O)Cc3ccccc3F)ccc2n1-c1ccc(C(C)(C)C)cc1	TRPML1 ag 63.3, DRD3 antagonist inconclusive (no result: TRPML1 blocker)
O=S(=O)(O)c1cc(O)c2c(O)c(N=Nc3cc(Cl)ccc3O)c(S(=O)(=O)O)cc2c1	DRD3 antagonist -61
O=C(CCCn1c(=O)[nH]c2ccccc2c1=O)Nc1ccc(F)cc1	none
COc1ccc(NS(=O)(=O)c2cccc(C(=O)NCC(c3ccc(OC)cc3)N3CCCCC3)c2)cc1 (stereo not given)	DRD3 antagonist -57
CCc1ccc(N(C)S(=O)(=O)c2ccc3[nH]cc(C(=O)NCC4CCCO4)c(=O)c3c2)cc1 (stereo not given)	none (no result: DRD3 antagonist)
Cc1ccc(C(=O)c2cc([N+](=O)[O-])ccc2N2CCCCC2)c(C)c1	DRD3 antagonist -56.1
CC(C)c1c(C(=O)N/N=C/c2ccc(OCc3ccccc3)cc2)nnn1-c1nonc1N	none
COc1ccc(N2CCN(CCCNC(=O)c3cc4sccc4n3C)CC2)cc1	DRD3 antagonist -57
CCOc1ccc(NC(=O)CSc2nnc(CC)c(CC)n2)cc1	none (no result: DRD3 antagonist)
Cc1ccc2c(c1)c(=O)c1ccccc1n2CCCC(=O)Nc1cc(Cl)ccc1C	none (no result: DRD3 antagonist)
CCCCc1cc(=O)oc2cc(OC(C)C(=O)NCC3CCC(C(=O)O)CC3)c(Cl)cc12 (stereo not given)	DRD3 antagonist -58 (no result: TRPML1 ag, TRPML1 blocker)
OCC[N+]1(CCc2ccccc2)CCOCC1	none (no result: D3 ag, TRPML1 blocker, DRD3 antagonist)
Cc1nc(-n2[nH]c3c(c2=O)CCCC3)[nH]c(=O)c1Cc1ccccc1	DRD3 antagonist -61
COc1ccc(CN2CCC(C(=O)c3ccc(F)cc3)CC2)cc1	DRD3 antagonist -120 (no result: TRPML1 ag, TRPML1 blocker)
Cc1ccc(S(=O)(=O)N(C)c2ccc(C(=O)NCC(c3ccccc3)N3CCCC3)cc2)cc1 (stereo not given)	DRD3 antagonist -64
COc1ccc(CC(=O)NCCN2CCOCC2)cc1	none
O=C(CSc1n[nH]c(-c2ccccc2Cl)n1)N1CCN(c2ccccc2)CC1	none (no result: DRD3 antagonist)
Cc1ccc(S(=O)(=O)N2CCOCC2)cc1C(=O)O	none
O=C1C=C(c2ccccc2)C(=O)N1Nc1ccccc1	DRD3 antagonist inconclusive
Cc1cccc(-c2noc(-c3cc(C(C)C)[nH]n3)n2)c1	none (no result: DRD3 antagonist)
CN1CCCC(CC2Oc3ccccc3Sc3ccccc32)C1 (stereo not given)	DRD3 antagonist -84
CCn1c(CN2CCC(C)CC2)nc2cc(NC(=O)c3cccc([N+](=O)[O-])c3)ccc21	none (no result: DRD3 antagonist)
CCn1c(C)c(CS(=O)(=O)c2ccccc2)[nH]c1=O	DRD3 antagonist -71
CC1(C(=O)NS(=O)(=O)c2ccc(C#N)cc2)CCN1C(=O)Cc1ccsc1 (stereo not given)	none (no result: TRPML1 blocker)
CN(C)c1ccc(/C=C2\C=Cc3ccccc32)cc1[N+](=O)[O-]	none (no result: D3 ag, TRPML1 blocker, DRD3 antagonist)
Cc1ccc2cc(C#N)c(N3CCN(C)CC3)nc2c1	DRD3 antagonist -82
CCN1CCc2c(sc(NC(=S)NC(=O)c3cccc(F)c3)c2C(N)=O)C1	none (no result: D3 ag, TRPML1 blocker, DRD3 antagonist)
CC(=O)CSc1nsc(SCC(C)=O)c1C#N	DRD3 antagonist -69
C(=Nc1cccnc1)c1ccc2ccccc2n1	none (no result: D3 ag, TRPML1 blocker, DRD3 antagonist)
CCC(C)NCCOCCOc1ccc(Cl)c2ccccc12 (stereo not given)	DRD3 antagonist -55.6
COc1ccc(C2=CC(=O)N(Nc3ccccc3)C2=O)cc1	DRD3 antagonist -62
COC(=O)c1ccc(C23CC4(C2)[C@H](CN(Cc2cccnc2)[C@@H]4c2ccccc2)C3c2ccccc2)cc1 (stereo not given in full)	D3 ag 47
COC(=O)c1ccccc1-c1c2ccc(=N)cc-2oc2cc(N)ccc12	TRPML1 ag 99, DRD3 antagonist -64
CCc1nc2ccc(C(=O)Nc3cc(-c4ccccc4)ccc3OC)cn2c1N(C=O)CCC(C)C	D3 ag 69 (no result: TRPML1 blocker)
Cc1ccc(CN2C(=O)SC(Nc3ccc(Cl)cc3)C2=O)cc1 (stereo not given)	none (no result: DRD3 antagonist)
N#Cc1ccccc1OCCOCCNC1CCCC1	DRD3 antagonist inconclusive
CN1CCc2c(sc(NC(=O)c3ccc([N+](=O)[O-])o3)c2C(N)=O)C1	DRD3 antagonist -56
Cc1ccc(-c2nnc(Nc3ccc(Br)cc3)c3ccccc23)cc1S(=O)(=O)N1CCOCC1	none (no result: DRD3 antagonist)
CCOc1ccccc1C(=O)NC1CC2CCCC(C1)N2Cc1ccc(C)cc1 (stereo not given)	DRD3 antagonist -80
Cc1cc(NC(=O)NCc2ccc3c(c2)CCN3C(=O)c2ccccc2)ccc1Br	none (no result: DRD3 antagonist)
CC(=O)c1ccccc1OCCCCN1CCCCC1	DRD3 antagonist -77
COc1cc2nc(N3CCOCC3)nc(NC3CCN(C)CC3)c2cc1OC	none (no result: D3 ag, TRPML1 blocker, DRD3 antagonist)
O=C1c2ccsc2SCCN1Cc1c(Cl)cccc1Cl	DRD3 antagonist -61
O=C(CNC(=O)Cn1ccc2ccccc2c1=O)NCCCN1CCN(c2cccc(Cl)c2)CC1	DRD3 antagonist -75
CC1c2cc3c(cc2CCN1C(=O)c1ccc(Br)cc1)OCCCO3 (stereo not given)	none
O=C1O/C(=C/c2ccccc2)c2ccccc21	none
CC(C)OC(=O)c1ccc(NCc2cc(O)ccc2O)cc1	DRD3 antagonist inconclusive
CC(O)(c1ccccc1)c1nc(/C=C/c2ccccc2)cs1 (stereo not given)	DRD3 antagonist -62 (no result: TRPML1 blocker)
O=C(NCCc1ccccn1)c1ccc(OC2CCN(CCc3ccccc3)CC2)cc1	DRD3 antagonist -62
